Rows were chosen to be rich in hits. Some 4.5% of all compounds tested hit in one or more screens of this group.
PrPC TRFRET: reduces human prion protein on the cell surface. cell surface PrPC, TR-FRET read-out. inhibition, % at 13.8 µM. hit rate 0.43% among 370,000. AID 720596; in the data active = inhibition above about 24%; note: 0% = median of the test wells and 100% = reference compound wells
FBA Mtb inh: Mtb fructose-bisphosphate aldolase inhibition | P9WQA3 | purified M. tuberculosis FBA, fluorescence read-out | inhibition, % at 1 µM | hit rate 2.3% among 360,000 | AID 588726; in the data active = inhibition above about 27%;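 note: 0% = vehicle and 100% = reference inhibitor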
Target sequence (P9WQA3 whole entry, looked up): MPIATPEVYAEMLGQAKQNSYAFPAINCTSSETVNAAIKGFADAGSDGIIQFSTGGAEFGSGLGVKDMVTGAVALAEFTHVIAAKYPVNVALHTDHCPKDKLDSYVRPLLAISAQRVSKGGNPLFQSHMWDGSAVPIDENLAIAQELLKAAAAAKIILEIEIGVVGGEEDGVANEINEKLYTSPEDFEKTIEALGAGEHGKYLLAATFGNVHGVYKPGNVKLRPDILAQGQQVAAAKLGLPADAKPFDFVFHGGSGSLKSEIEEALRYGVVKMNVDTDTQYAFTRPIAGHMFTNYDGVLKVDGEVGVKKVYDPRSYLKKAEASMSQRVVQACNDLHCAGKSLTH
GDH-TPI counter: counter-screen for M. tuberculosis FBA inhibitors: GDH-TPI coupled enzymes. hit rate 1.2% among 360,000. inhibition, % at 4.8 µM. GDH-TPI coupled enzyme counterscreen, NADH absorbance. AID 588335; in the data active = inhibition above about 30%;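 note: 0% = DMSO wells and 100% = wells lacking the enzyme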
PfHsp40 yeast: compounds rescuing yeast from Plasmodium falciparum HSP40 toxicity | growth rescue, % at 12.5 µM | hit rate 0.68% among 340,000 | S. cerevisiae expressing PfHsp40, growth rescue, ATP luminescence | AID 504582; in the data active = growth rescue above about 28%, passing the limit was not always enough;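 note: yeast W303a lacking pdr1 and pdr3 grown in galactose medium; growth measured after three days at 30 °C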
PrP 5UTR inh: suppresses PrP 5' UTR mRNA reporter expression; inhibition, % (concentration not given with the values); cell-based PrP 5' UTR mRNA reporter, plate reader; hit rate 0.35% among 340,000; AID 488862; in the data active = inhibition above about 52%; note: 0 = median of the neutral control wells
BJeLR viability: BJeLR cell viability loss; BJeLR (HRASV12) viability, CellTiter-Glo ATP luminescence, 48 h; AID 1554; hit rate 0.17% among 300,000; inhibition, % (test concentration not listed); in the data active = inhibition above about 50%
An asterisk follows results filed as active.

`O=C(N/N=C/c1cn(-c2ccccc2)nc1-c1cccs1)c1ccccc1F` gave FBA Mtb inh 3, GDH-TPI counter 28, PfHsp40 yeast 201*, PrP 5UTR inh -32 and BJeLR viability 0.
CC(C)Oc1ccc(-c2csc(N3CCC(C(N)=O)CC3)n2)cc1 was read as PrPC TRFRET -7.
For Cc1cc2cc3c(=O)[nH]c(=O)nc-3n(CC(O)C(O)C(O)CO)c2cc1C (stereo unspecified) the results were PrPC TRFRET -28, FBA Mtb inh 149*, GDH-TPI counter 26, PfHsp40 yeast 0 and PrP 5UTR inh -33.
Screening CN(C)c1ccc(/C=C2\SC(=O)N(CC(O)Cn3c4ccccc4c4ccccc43)C2=O)cc1 (stereo unspecified) returned PrPC TRFRET 0, FBA Mtb inh 2, GDH-TPI counter -2, PfHsp40 yeast -2, PrP 5UTR inh -14 and BJeLR viability -12.
For COC(=O)[C@H](CC(C)C)N(Cc1cn(Cc2ccc(C)cc2)nn1)S(=O)(=O)c1ccccc1Br the results were PrPC TRFRET -5.
Screening C=CCn1c(=N)c(C(=O)NCCCOC)cc2c(=O)n3cc(C)ccc3nc21 returned PrPC TRFRET -46, FBA Mtb inh active, GDH-TPI counter 14, PfHsp40 yeast 1, PrP 5UTR inh -24 and BJeLR viability 18.
`O=C(CCN1C(=O)[C@@H]2Cc3ccccc3CN2C1=O)N[C@H](C(=O)O)c1ccccc1` gave PrPC TRFRET 2, FBA Mtb inh 1, GDH-TPI counter -1, PfHsp40 yeast 0, PrP 5UTR inh -15 and BJeLR viability 6.
O=C1[C@@H](C2CC2)[C@@H]2c3ccccc3C=NN2[C@@H]2c3ccccc3C=NN12 was read as PrPC TRFRET -12.
Screening O=C(NCCC1CCCCN1S(=O)(=O)c1ccc(Cl)cc1)C(=O)NCCN1CCOCC1 (stereo unspecified) returned PrPC TRFRET 0, FBA Mtb inh 1, GDH-TPI counter 13, PfHsp40 yeast 2, PrP 5UTR inh -10 and BJeLR viability -2.
For CCc1ccc(OCc2n[nH]c(=S)n2Cc2ccccc2)cc1 the results were PrPC TRFRET 10, FBA Mtb inh -5, GDH-TPI counter 1, PfHsp40 yeast 101*, PrP 5UTR inh -27 and BJeLR viability -4.
For O=C1C=C(Nc2ccccc2)c2ccccc2C1=O the results were PrPC TRFRET -3, FBA Mtb inh -7, GDH-TPI counter 8, PfHsp40 yeast -3, PrP 5UTR inh -14 and BJeLR viability -8.
`CCN1C(=O)C(CC(=O)Nc2ccccc2Cl)N(NC(=O)c2cccc(F)c2)C1=S` (stereo unspecified) gave PrPC TRFRET -4, FBA Mtb inh 2, GDH-TPI counter 10, PfHsp40 yeast 122*, PrP 5UTR inh -11 and BJeLR viability -3.
Screening COCCn1nnnc1CN1CCN(c2cccc(C(F)(F)F)c2)CC1 returned PrPC TRFRET -8, FBA Mtb inh 191*, GDH-TPI counter -5, PfHsp40 yeast -1, PrP 5UTR inh -21 and BJeLR viability -3.
Screening O=C(O)c1ccc(N2N=C(c3ccccc3)CC2c2ccccc2)cc1 (stereo unspecified) returned PrPC TRFRET 6, FBA Mtb inh active, GDH-TPI counter 32*, PfHsp40 yeast 0, PrP 5UTR inh -23 and BJeLR viability 8.
For Cc1c(/C=N/NC(=O)c2cc(Br)ccc2O)c(=O)n(C)c(=O)n1C the results were PrPC TRFRET -6, FBA Mtb inh 0, GDH-TPI counter 31*, PfHsp40 yeast -2, PrP 5UTR inh -2 and BJeLR viability 0.
`CN(C)c1ccc(C=Nc2ccccc2C(N)=O)cc1` gave PrPC TRFRET 1, FBA Mtb inh 6, GDH-TPI counter 38*, PfHsp40 yeast -1 and PrP 5UTR inh 3.
N#CCCCC#Cc1ccc2c(c1)COc1c3ccccc3nn1-2 was read as PrPC TRFRET 2, FBA Mtb inh -4, GDH-TPI counter 5, PfHsp40 yeast 124*, PrP 5UTR inh 45 and BJeLR viability 26.
Cc1ccc(S(=O)(=O)N2CCSCCSCCSCCSCC2)cc1 was read as PrPC TRFRET 2, FBA Mtb inh -2, GDH-TPI counter -7, PfHsp40 yeast -2 and PrP 5UTR inh 41.
`C=CC[C@@H](CC/C=C/C=C/CC/C=C\[C@@H]1CSC([C@@H]2C[C@@H]2C)=N1)OC` gave FBA Mtb inh 3, GDH-TPI counter 6, PfHsp40 yeast 3 and PrP 5UTR inh 56*.
